KB-V1 cytotox – kills drug-selected multidrug resistant KB-V1 cells; KB-V1 MDR cells viability, CellTiter-Glo, 72 h; Potency, µM (series often up to 46.1 µM), hits mostly cytotoxic; actives 3.4% (n = 400,000); AID 1347076; note: nearly all actives have a fitted effect of over 60% in size
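Cytotoxicity toward P-gp-expressing KB-V1 cells was determined as loss of CellTiter-Glo luminescence after 72 h at 37 degrees C. Compounds were tested in quantitative HTS format across a concentration range, with curves fitted to normalized data.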
HT1080NT lethal – kills 2HG-producing HT-1080-NT fibrosarcoma cells. actives 1.6% (n = 360,000). Potency, µM (highest dose often 46.1 µM), actives largely listed as cytotoxic. HT-1080-NT fibrosarcoma viability, CellTiter-Glo ATP luminescence, 48 h;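 note: NT is the 2HG producing partner of a matched IDH1 knockdown line; nearly all actives have a fitted effect of over 55% in size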
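Fibrosarcoma NT cells, 750 per well in 5% FBS RPMI, were exposed to compound for 48 hours. Viability: CellTiter-Glo luminescence.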
DT40 TDP1 CPT – growth inhibition of DT40 Tdp1-/-;hTDP1 cells with camptothecin (screen for TDP1 inhibitors); AID 686979; actives 12% (n = 420,000); Potency, µM (series often up to 46.2 µM), hits mostly inhibitors; chicken DT40 Tdp1-/-;hTDP1 cells + 20 nM CPT, ATP luminescence, 48 h; note: nearly all actives have a fitted effect of over 55% in size
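Cell growth measured by CellTiter-Glo luminescence after a minimum 48 h, 37 C compound exposure with 20 nM CPT in Tdp1-knockout DT40 cells stably expressing hTDP1, seeded 400/well; qHTS titration format.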
HT1080 IDH1KD tx – kills HT-1080 cells with IDH1 knockdown; HT-1080 IDH1 knockdown viability, ATP luminescence, 48 h; Potency, µM (titrated, usually from 46.1 µM), hits mostly cytotoxic; actives 2% (n = 360,000); AID 686971
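CellTiter-Glo luminescence after 48 h compound exposure at 37 degrees C of IDH1-knockdown HT-1080 cells in 5% FBS RPMI. %Activity scaled between DMSO wells and cell-free media wells, with curves fitted and assigned curve classes.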
KB-3-1 cytotox – kills parental KB-3-1 adenocarcinoma cells; KB-3-1 viability, CellTiter-Glo ATP luminescence, 72 h; Potency, µM (top dose mostly 46.1 µM), hits mostly cytotoxic; actives 1.4% (n = 400,000); AID 1347075; note: nearly all actives have a fitted effect of over 60% in size
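KB-3-1 cells, DMEM (no phenol red) + 10% FBS; compound by pin transfer, 72 h, 37 °C. Readout: CellTiter-Glo luminescence after 10 min. Data normalized, curve-fitted.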
DT40 TDP1 no CPT – qHTS for Inhibitors of human tyrosyl-DNA phosphodiesterase 1 (TDP1): qHTS in cells in absence of CPT; DT40 Tdp1-/- hTDP1 cells, no CPT, ATP luminescence, 48 h; Potency, µM (highest dose often 46.2 µM), actives largely listed as inhibitors; actives 15% (n = 420,000); note: nearly all actives have a fitted effect of over 55% in size
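Cells were dispensed at 400 per well, compounds added by pin tool, plates incubated ≥48 hr at 37 °C, then CellTiter-Glo added for 30 min at room temperature before luminescence reading. Line: DT40 Tdp1-/- complemented with hTDP1; camptothecin omitted.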
Hits are given with their value; – = inactive; ? = inconclusive; · = not tested or not shown. Sampled rows, rich in hits. Any-hit rate of the full collection: about 19%. Calls come from the whole dose curve; as a rule, active = well fitted curve in the direction sought with a large enough effect; inconclusive = small, poorly fitted or top-dose-only effect, or another doubt; inactive = no such curve, though single readings can be large; an effect the other way counts as inactive or inconclusive.

SMILES | KB-V1 cytotox | HT1080NT lethal | DT40 TDP1 CPT | HT1080 IDH1KD tx | KB-3-1 cytotox | DT40 TDP1 no CPT
COc1ccc(CCNC2CC(=O)N(C3CCCCC3)C2=O)cc1OC (stereo not drawn) | – | – | – | – | – | –
CN(C)C(=O)c1nc2ccc(Cl)cn2c1CN1CCCC(OCc2cccnc2)C1 (stereo not drawn) | – | – | – | – | – | –
CCOc1ccc(NC(=O)N2CCc3ccccc3C2)cc1 | – | – | – | – | – | –
CC(C)c1ccc(NC(=O)C(C)N(c2ccccc2)S(C)(=O)=O)cc1 (stereo not drawn) | – | · | ? | · | – | ?
Cc1nc2cc(NCc3nc4ccccc4n3Cc3ccccc3)ccc2n1C | 10.3µM | ? | 23.1µM | ? | – | ?
CCOC(=O)c1c(-c2ccc(OC)cc2)csc1NC(=O)CCN1CCOCC1 | – | – | ? | – | – | 18µM
COc1ccc(NC(=O)CSCC(=O)N2CCN(c3cccc(C(F)(F)F)c3)CC2)cc1 | – | – | ? | – | – | 15µM
Cc1cccc(NC(=O)CSCC(=O)Nc2ccccc2N2CCCCC2)c1 | 16µM | – | – | – | ? | ?
CC1C(=O)C(C)C(c2cc(Br)ccc2O)NC1c1cc(Br)ccc1O (stereo not drawn) | ? | 13µM | – | ? | ? | ?
Cc1ccc(OCC(=O)NNC(=S)NC(=O)c2cccs2)c(C)c1 | – | – | 16.4µM | – | ? | 16.4µM
Cc1ccc(Cn2c(Sc3nnc(C)s3)nc3c2c(=O)[nH]c(=O)n3C)cc1 | – | – | ? | – | – | 23µM
CCCCc1nc2ccccc2c(=O)n1NC(=O)c1c(O)c2c(n(CC(C)C)c1=O)CCCC2 | 2.59µM | – | 14.6µM | – | 4.61µM | 9.2µM
Cc1cc[n+](CC(=O)c2ccc(NC(=O)c3ccccc3)cc2)c2ccccc12 | – | ? | 8.2µM | – | 10.3µM | 3.66µM
Cc1cc2n(n1)CCCN2C(=O)Nc1ccccc1C(F)(F)F | – | · | – | · | – | –
CC(C)OC1=CC(=O)OC(c2cccc(Cl)c2)C1 (stereo not drawn) | – | – | – | – | – | –
Cc1c(C(=O)Nc2ccc(Br)cc2F)oc2ccc(S(=O)(=O)N3CCC4(CC3)OCCO4)cc12 | · | · | – | · | · | ?
Cc1cc(C)c(NC(=O)Cn2c(=O)n(Cc3ccco3)c(=O)c3ccc(C(=O)NC4CCCC4)cc32)c(C)c1 | – | · | ? | · | – | ?
COc1ccc(N2CCN(C(=O)NCc3ccc(OC)c(Cl)c3)CC2)cc1 | – | – | – | – | – | –
CN(c1ccccc1)S(=O)(=O)c1ccc(NC(=O)c2ccccc2)cc1 | ? | – | – | – | ? | ?
C/C(=C(\CCOP(=O)(O)O)SC(=O)c1ccccc1)N(C=O)Cc1cnc(C)nc1N | · | · | – | · | · | –
CCOC(=O)C1(CCOc2ccccc2)CCN(Cc2ccc3c(c2)OCCO3)CC1 | – | 18.4µM | ? | ? | – | ?
COc1ccc(C2NC(=S)NC(C)=C2C(=O)c2ccccc2)cc1OC (stereo not drawn) | 13µM | – | – | – | ? | –
CC1N=C2c3ccccc3N=C(SCC(=O)NCCc3ccccc3)N2C1=O (stereo not drawn) | – | · | – | · | – | –
COc1ccc(N2C(=O)CC(Sc3nc4ccccc4s3)C2=O)cc1 (stereo not drawn) | – | – | 2.9µM | – | – | 3.7µM
O=C(Nc1ccccc1Cl)c1cc(C2CCCN(C(=O)c3ccc4c(c3)CCO4)C2)on1 (stereo not drawn) | – | ? | 13µM | – | – | 15µM
COc1ccc(CNCC(O)(c2ccccc2)c2ccc(F)cc2)cc1OC (stereo not drawn) | – | – | ? | – | – | 14.6µM
CCOc1ccccc1CNC(=O)C1CCN(S(=O)(=O)c2c(C)noc2/C=C/c2ccccc2F)CC1 | · | · | – | · | · | ?
COc1ccc(CNC(=O)c2ccc(N3CCCC3)c(NC(=O)NCc3ccc(C)cc3)c2)cc1 | – | · | 16.4µM | · | ? | ?
CCO[C@@H]1OC(C(=O)NC2CC2)=C[C@H](C(C)(C)C)[C@H]1CCCO | – | – | – | – | – | –
